Source: PubChem BioAssay
A selection: hits, their analogues and other compounds. The true share with any hit is near 4%.
D1 antag: antagonists of human D1 dopamine receptor. P21728. HEK293 TREx D1 cells, calcium flux, dopamine EC80; hits give low values. activity change, negative = inhibition, % at 10 µM. 360,000 compounds, 3.2% hits. AID 504652; in the data active = activity change below about -30%; note: % is set by controls: 0 for no effect and ±100 for the full control effect
Target sequence (P21728 whole entry, looked up): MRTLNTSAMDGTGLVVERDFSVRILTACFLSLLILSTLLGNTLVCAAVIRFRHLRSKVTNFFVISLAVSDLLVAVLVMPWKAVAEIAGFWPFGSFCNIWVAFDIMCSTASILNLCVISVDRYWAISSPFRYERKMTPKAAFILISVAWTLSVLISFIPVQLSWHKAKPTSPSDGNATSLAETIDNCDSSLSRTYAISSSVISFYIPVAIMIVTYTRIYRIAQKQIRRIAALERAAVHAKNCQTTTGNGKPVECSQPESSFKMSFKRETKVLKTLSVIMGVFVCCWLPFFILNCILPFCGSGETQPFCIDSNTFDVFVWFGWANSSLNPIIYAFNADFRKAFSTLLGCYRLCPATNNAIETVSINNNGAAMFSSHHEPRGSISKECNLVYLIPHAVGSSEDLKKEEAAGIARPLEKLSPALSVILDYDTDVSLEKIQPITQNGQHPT
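Tetracycline-induced HEK293 T-REx cells with force-coupled D1 receptor were loaded with a no-wash calcium dye. Compound was added after a 10 s baseline and read kinetically for 180 s; EC80 dopamine was then added and calcium flux followed another 180 s.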
D1 PAM: enhances dopamine response at the human D1 receptor; HEK293 TREx D1 cells, calcium flux, dopamine EC20 potentiation; 360,000 compounds, 0.036% hits; potentiation, % at 10 µM; AID 504651; P21728; in the data active = potentiation above about 30%; note: 0% is about no effect
TRHR agonist: agonists of human TRH receptor. activation, % at 2 µM. AID 493084. P34981. TRHR cells, calcium flux fluo-8, FDSS agonist mode. 360,000 compounds, 0.18% hits; note: 0% is about no effect
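Steps: seed TRHR cells overnight; add fluo-8 no-wash Ca dye, RT 30 min–1.5 h; record 10 s baseline; pin-transfer compounds; monitor fluorescence 1 cycle/s for the agonist window. Calcium increases flag candidate agonists.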
GRP78 ERSR act: induces the endoplasmic reticulum stress response in human glioma cells; AID 602332; U87-MG GRP78 promoter luciferase reporter, 16 h; 420,000 compounds, 0.02% hits; Potency, µM, for inactives: at the highest dose activation, hits mostly activators; active = well fitted activation curve with a large enough effect; inconclusive = small, poorly fitted or top-dose-only effect; inactive = no such curve, though single readings can be large or run the other way; note: potency is the fitted concentration of half-maximal effect; series mostly up to about 76 µM; % of control where 0% means no effect; nearly all actives have a fitted effect of over 35% in size
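Stably transfected U87-MG human glioma cells carrying a GRP78-based luminescent sensor were seeded at 1000 cells/well, pin-dosed with compounds and incubated 16 h. Luciferase reagent was then added, and end-point luminescence was read after 10 min at room temperature.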
D1 ag: activates the human D1 dopamine receptor; activation, % at 2 µM; 360,000 compounds, 1% hits; AID 504660; HEK293 T-REx D1 cells, calcium flux, agonist mode; note: 0% is about no effect
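Agonism was scored from calcium flux recorded over 180 s (1 read/s) after pintool compound addition, following a 10-cycle baseline. Cells were inducible force-coupled HEK293 TREx D1, plated overnight at 30 C and loaded with no-wash calcium dye.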
TRHR enhancer: allosterically enhances the human TRH receptor. TRHR cells, fluo-8 calcium fluorescence, EC20 TRH enhancement. AID 493056. enhancement, % at 2 µM. 360,000 compounds, 0.66% hits. P34981; in the data active = enhancement above about 30%; note: 0% is about no effect
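TRHR-expressing cells loaded with fluo-8 calcium dye were read kinetically (ex 480/em 530) during compound addition, then stimulated with an EC20 of TRH (10 nM final). Enhancement of the Gq-mediated intracellular calcium response was scored.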
An asterisk follows results filed as active; ? = inconclusive; / = not tested or not shown. Cut-off read from the data, not from the text of the source, unless noted: active = activation above about 30%; inactive = the rest.

SMILES	D1 antag	D1 PAM	TRHR agonist	GRP78 ERSR act	D1 ag	TRHR enhancer
O=C(CSc1ncnc2ccccc12)N1CCCC1	-74*	-4	1	1%	0	26
Cc1cc(NC(=O)c2cc(-c3cccs3)on2)no1	-42*	-10	1	-3%	7	-9
O=C(CCn1c(=O)[nH]c2ccccc2c1=O)N1CCN(c2ccc(Cl)cc2)CC1	-32*	-4	-1	-6%	6	27
O=[N+]([O-])c1ccc([S+](=O)([O-])N2CCN([S+](=O)([O-])c3ccc4c(c3)OCCO4)CC2)c([N+](=O)[O-])c1	-25	3	0	/	0	1
COc1ccccc1N(CC(=O)NC(C)(C)C)C(=O)CCC(=O)Nc1nccs1	3	-8	-1	-1%	0	10
CCCn1nc2cc(C(=O)NCCc3cccs3)ccc2c1OCC	-83*	-12	-1	-4%	1	-23
O=C(C[n+]1cccc2cc(Cl)ccc21)c1cccc([N+](=O)[O-])c1	/	/	/	-3%	/	/
O=C(Nc1ccc(Cl)c(Cl)c1)c1ccc(Cn2cc(Cl)cn2)cc1	-7	-6	0	5%	34*	3
CCN(CC)c1ccc2c(-c3ccc(S(=O)(=O)O)cc3S(=O)(=O)[O-])c3ccc(=[N+](CC)CC)cc-3oc2c1	-18	-3	0	-11%	172*	8
O=C1/C(=C/c2ccsc2)N2CCC1CC2	7	-3	-1	1%	1	28
COc1cccc(CNC(=O)c2ccc(Cl)c(S(=O)(=O)N3CCOCC3)c2)c1	-34*	-11	-1	-4%	2	-7
CN1CCN(C(=O)c2ccc(CS(=O)Cc3ccc(Cl)cc3)o2)CC1 (stereo not given)	-34*	0	1	-2%	3	-1
COc1ccc(NC(=O)c2oc3ccccc3c2NC(=O)COc2ccc(F)cc2)c(OC)c1	5	0	0	-4%	3	39*
Cc1ccc(NC(=O)CCN2C(=O)c3cccc4cccc(c34)C2=O)cc1	-33*	-8	0	-1%	0	16
COc1ccc(NC(=S)N(Cc2ccccn2)Cc2ccccc2Cl)cc1	5	1	0	-4%	-1	-3
CN(C(=O)COC(=O)COc1ccc2c(c1)CCC2)c1c(N)n(Cc2ccccc2)c(=O)[nH]c1=O	-31*	-6	1	3%	1	11
Cc1ccc(OCCC(=O)OCC(=O)Nc2ccc3c(c2)OCO3)cc1	-64*	-6	0	-2%	4	-3
COc1ccccc1-c1noc(-c2ccccc2)n1	18	4	-2	-1%	-1	-2
CCc1ccc2oc(C(=O)Nc3ccccc3C(=O)OC)cc(=O)c2c1	-17	1	0	-2%	3	9
O=S(=O)(c1ccc(SCc2ccccc2F)nc1)N1CCCC1	-34*	/	1	13%	13	-2
C[C@H](O/N=C1/[C@H]2O[C@@H]2[C@@H](O)[C@H]2[C@H]1CCn1c(=O)n(-c3ccccc3)c(=O)n12)c1cn([C@H](CO)Cc2ccccc2)nn1	/	/	/	-5%	/	/
CC(=O)OC1CC(C)N(C(=O)c2ccccc2)c2ccc(C)cc21 (stereo not given)	-5	0	-1	-7%	2	-2
Cc1ccc(S(=O)(=O)N2CCOCC2)cc1NC(=O)COc1cccc(Oc2ccccc2)c1	-5	-7	1	-4%	1	17
COc1ccc(NC(=O)CSc2nc(-c3ccco3)cc(C(F)(F)F)n2)cc1OC	-30*	-2	-1	-3%	12	-3
Cc1cc2c(cc1C)C(c1cccc([N+](=O)[O-])c1)CC(=O)N2 (stereo not given)	-3	-2	0	-2%	0	-5
SMILES	D1 antag	D1 PAM	TRHR agonist	GRP78 ERSR act	D1 ag	TRHR enhancer
COc1ccc(CNC(=O)C/C(C)=N/NC(=O)COc2ccc(C)cc2Br)cc1	-10	-8	0	-4%	1	32*
O=[N+]([O-])c1ccc(-c2ccc(/C=N/Nc3nc(N4CCCCC4)nc(N4CCCCC4)n3)o2)cc1	-2	-2	14	-3%	47*	1
CCN1C(=O)[C@H]2[C@H]3[C@H](O)[C@H](O)C/C(=N/OCc4ccccc4)[C@@H]3CC[C@@H]2C1=O	/	/	/	-4%	/	/
O=[N+]([O-])c1ccc(OCCCCN2CCCCC2)cc1	-1	-3	-1	-2%	8	3
O=C(O[C@H]1[C@H](Cc2ccccc2)NS(=O)(=O)[C@H]2CC3C=C[C@]12O3)c1ccc(Br)cc1	/	/	/	-4%	/	/
Cc1cc(C=O)c(C)n1-c1ccc(Oc2ccc([N+](=O)[O-])cn2)cc1	-53*	-3	5	-3%	22	-7
O=S(=O)(c1ccc2ccccc2c1)N1CCN=C1SCc1cccnc1	-34*	-2	0	-2%	3	-9
O=C(/C=C/c1cn(CC(O)CN2CCCCCC2)c2ccccc12)c1cccs1 (stereo not given)	-21	-8	11	-1%	77*	5
CCN(CC)Cc1nc2c(c(=O)[nH]1)C(CC)(CC)Cc1ccccc1-2	31	11	0	0%	0	7
Cc1nn(-c2ccccc2)c(C)c1/C=N/NC(=O)c1cc(-c2ccc(Br)s2)[nH]n1	-9	-7	1	-4%	2	0
COc1ccc(N2CCN(CC(O)COCCOc3ccc(Br)cc3)CC2)cc1 (stereo not given)	-24	-10	2	-1%	29	16
COc1ccc(C(=O)c2cn(CC(=O)Nc3ccc4c(c3)OCCO4)c3ccc(OC)cc3c2=O)cc1	-10	-1	0	-3%	6	-1
O=S(=O)(NN1CCOCC1)c1cc(Cl)cc(Cl)c1O	-6	-14	0	-1%	1	14
c1ccc(-c2ccccc2OCCCN2CCCC2)cc1	-39*	-3	0	-3%	10	-3
Cc1ccnc(NC(=O)C2CC(=O)N(Cc3ccccc3)C2)c1 (stereo not given)	-44*	1	1	-6%	22	4
COc1ccc(C2CC(=O)Oc3ccc(O)cc32)cc1 (stereo not given)	/	/	/	0%	/	/
Cc1ccc(NC(=O)c2nc(S(=O)(=O)Cc3ccccc3F)ncc2Cl)cc1C	/	/	/	-1%	/	/
NC(=O)NC(=O)CN1C(=O)NC2(CCOc3ccccc32)C1=O (stereo not given)	7	-8	0	-2%	6	-4
CN(NC1OC(=O)c2ccccc21)c1ccccc1[N+](=O)[O-] (stereo not given)	-9	-3	0	-2%	4	6
CCOC(=O)N1CCN(C(=O)COC(=O)c2ccc([N+](=O)[O-])cc2Cl)CC1	-11	2	0	-2%	5	-6
C/C(=N/NC(=O)c1ccc(C)s1)c1cccnc1	-7	-4	-1	13%	3	7
